Experimental findings from ChEMBL document CHEMBL3988442, “University of Dundee, Small-Polar-MMV Screening Library” (2021) are described below.

“And” between values parts separate entries of the source, which are not always exact repeats. Equal values may be shown once. For part of these data: Potency and affinity values are given separately.

What all share (parameters): scale not given: direction of the effect not stated beside the values
For test [1], the target named is Protein translocase subunit SecA (Escherichia coli (strain K12)) (UniProt P10408). The test can be described thus: Assay to Identify E. coli SecA ATPase Inhibitors. The class given is functional. To be noted: 30 µM.
Chain of Protein translocase subunit SecA (Escherichia coli (strain K12)) (P10408 whole entry): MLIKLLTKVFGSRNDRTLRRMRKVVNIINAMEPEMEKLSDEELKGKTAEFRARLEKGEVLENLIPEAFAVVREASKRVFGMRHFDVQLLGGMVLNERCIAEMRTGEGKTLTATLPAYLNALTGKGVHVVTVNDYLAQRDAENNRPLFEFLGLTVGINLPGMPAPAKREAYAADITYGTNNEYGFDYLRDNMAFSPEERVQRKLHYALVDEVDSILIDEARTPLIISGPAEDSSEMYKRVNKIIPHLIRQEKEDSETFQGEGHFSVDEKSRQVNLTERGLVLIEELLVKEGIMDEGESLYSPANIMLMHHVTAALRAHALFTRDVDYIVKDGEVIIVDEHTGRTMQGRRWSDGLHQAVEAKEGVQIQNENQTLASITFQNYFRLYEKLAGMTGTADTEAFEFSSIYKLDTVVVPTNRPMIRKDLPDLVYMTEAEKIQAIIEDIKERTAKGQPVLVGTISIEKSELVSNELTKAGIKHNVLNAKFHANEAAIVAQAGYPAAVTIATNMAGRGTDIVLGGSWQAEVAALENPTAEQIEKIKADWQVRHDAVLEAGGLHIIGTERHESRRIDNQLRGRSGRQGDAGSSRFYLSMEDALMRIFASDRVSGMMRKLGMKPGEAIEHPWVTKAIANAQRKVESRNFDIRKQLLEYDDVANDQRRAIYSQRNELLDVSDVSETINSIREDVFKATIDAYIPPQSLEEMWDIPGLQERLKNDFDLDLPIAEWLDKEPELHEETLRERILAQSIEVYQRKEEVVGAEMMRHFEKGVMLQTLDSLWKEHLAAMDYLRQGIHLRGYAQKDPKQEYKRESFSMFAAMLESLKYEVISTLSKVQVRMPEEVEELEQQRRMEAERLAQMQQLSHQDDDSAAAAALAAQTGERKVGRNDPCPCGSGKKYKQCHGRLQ
Test [2] deals with T1, Ubiquitin-activating enzyme e1, putative (Leishmania donovani (strain BPK282A1)) (UniProt E9BSI1).
T1 sequence (whole entry): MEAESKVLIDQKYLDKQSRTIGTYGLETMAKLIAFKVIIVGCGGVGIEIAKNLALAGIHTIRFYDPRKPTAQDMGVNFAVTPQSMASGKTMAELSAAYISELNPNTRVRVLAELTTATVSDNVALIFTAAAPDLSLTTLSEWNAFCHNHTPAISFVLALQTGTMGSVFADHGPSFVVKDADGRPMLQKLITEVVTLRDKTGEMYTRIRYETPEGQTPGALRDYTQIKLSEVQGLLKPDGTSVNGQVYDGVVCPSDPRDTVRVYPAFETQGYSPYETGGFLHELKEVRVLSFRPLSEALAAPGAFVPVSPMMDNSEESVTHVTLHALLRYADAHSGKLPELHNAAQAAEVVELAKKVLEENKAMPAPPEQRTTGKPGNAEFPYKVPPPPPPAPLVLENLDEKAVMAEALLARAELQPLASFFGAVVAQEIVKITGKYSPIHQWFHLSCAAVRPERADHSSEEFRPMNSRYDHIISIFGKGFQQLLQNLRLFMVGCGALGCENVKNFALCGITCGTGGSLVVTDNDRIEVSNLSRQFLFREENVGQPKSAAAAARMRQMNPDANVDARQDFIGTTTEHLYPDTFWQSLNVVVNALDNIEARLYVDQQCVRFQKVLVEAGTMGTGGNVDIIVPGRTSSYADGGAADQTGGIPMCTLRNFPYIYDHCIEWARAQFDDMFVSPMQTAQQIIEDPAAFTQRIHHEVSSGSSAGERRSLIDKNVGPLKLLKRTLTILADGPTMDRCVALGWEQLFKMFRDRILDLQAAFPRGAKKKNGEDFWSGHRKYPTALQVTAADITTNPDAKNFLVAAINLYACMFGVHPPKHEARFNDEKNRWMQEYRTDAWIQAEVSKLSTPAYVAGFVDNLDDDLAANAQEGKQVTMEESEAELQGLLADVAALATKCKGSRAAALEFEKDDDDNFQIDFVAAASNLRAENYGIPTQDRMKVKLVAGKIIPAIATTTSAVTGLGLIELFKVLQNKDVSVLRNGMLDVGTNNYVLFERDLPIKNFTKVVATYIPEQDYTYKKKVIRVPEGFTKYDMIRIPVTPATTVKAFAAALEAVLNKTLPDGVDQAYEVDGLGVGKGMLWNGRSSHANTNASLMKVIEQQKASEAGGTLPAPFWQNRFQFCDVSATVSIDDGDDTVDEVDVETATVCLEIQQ
Put plainly: Leishmania donovani Ubiquitin Activating Enzyme (LdE1). The format is functional. To be noted: 30 µM.

In test [3] the target is AMP-activated protein kinase, AMPK (Homo sapiens) (UniProt P54646+O43741+P54619+Q9UGJ0+Q9Y478+Q13131+Q9UGI9). Put plainly: AMP-dependent Kinase enzyme assay. An in vitro enzyme assay that detects ADP turnover that is directly proportional to AMPK activity. This uses naive AMPK that is activated during the assay with MK-8722. The format is functional. To be noted: 30 µM.

In test [4] the target is Sialic acid-binding Ig-like lectin 9 (Homo sapiens) (UniProt Q9Y336). Put plainly: Hs-Siglec9 ALPHAscreen SOP 20170721. Conditions: 10 µM. (In general: In Alpha technology, singlet oxygen from a donor bead excites a nearby acceptor bead.)
Chain of Sialic acid-binding Ig-like lectin 9 (Homo sapiens) (Q9Y336 whole entry): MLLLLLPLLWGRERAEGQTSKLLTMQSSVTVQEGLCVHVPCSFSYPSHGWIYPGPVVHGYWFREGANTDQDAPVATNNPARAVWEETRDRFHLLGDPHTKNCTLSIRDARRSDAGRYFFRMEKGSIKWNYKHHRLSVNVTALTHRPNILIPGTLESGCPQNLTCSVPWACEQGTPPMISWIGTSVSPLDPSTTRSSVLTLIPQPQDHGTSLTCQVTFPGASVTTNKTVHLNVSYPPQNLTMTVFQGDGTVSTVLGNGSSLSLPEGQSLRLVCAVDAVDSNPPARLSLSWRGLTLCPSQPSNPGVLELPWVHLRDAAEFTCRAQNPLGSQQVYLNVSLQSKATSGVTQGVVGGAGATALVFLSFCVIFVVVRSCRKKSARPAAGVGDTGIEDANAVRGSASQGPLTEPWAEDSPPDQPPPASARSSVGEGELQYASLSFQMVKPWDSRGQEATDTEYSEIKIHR
The subject of another test is Trypanosoma cruzi. The test can be described thus: Trypanosoma cruzi phosphomannomutase and mannose-1-phosphate guanylyltransferase assay. The class given is functional. Conditions: 10 µM.
Test [5] concerns the target T2, Arginase-2, mitochondrial (Homo sapiens) (UniProt P78540).
T2 sequence (whole entry): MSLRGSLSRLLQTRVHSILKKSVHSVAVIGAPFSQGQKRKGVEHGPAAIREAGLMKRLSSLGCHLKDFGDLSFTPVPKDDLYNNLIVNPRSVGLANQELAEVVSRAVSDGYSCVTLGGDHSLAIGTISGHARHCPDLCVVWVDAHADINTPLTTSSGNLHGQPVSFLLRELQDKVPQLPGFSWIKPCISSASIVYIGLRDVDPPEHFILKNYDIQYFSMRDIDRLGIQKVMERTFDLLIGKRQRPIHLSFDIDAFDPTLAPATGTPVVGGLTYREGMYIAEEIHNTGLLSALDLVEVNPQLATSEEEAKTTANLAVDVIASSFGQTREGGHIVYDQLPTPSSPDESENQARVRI
The test can be described thus: in vitro enzyme assay to detect the production of urea directly proportional to the activity of Arginase II. Note: in the data most compounds retested in dose-response had high values. The format is functional.

Test [6] deals with T3, Proteasome subunit beta (Trypanosoma cruzi) (UniProt O96673).
T3 sequence (whole entry): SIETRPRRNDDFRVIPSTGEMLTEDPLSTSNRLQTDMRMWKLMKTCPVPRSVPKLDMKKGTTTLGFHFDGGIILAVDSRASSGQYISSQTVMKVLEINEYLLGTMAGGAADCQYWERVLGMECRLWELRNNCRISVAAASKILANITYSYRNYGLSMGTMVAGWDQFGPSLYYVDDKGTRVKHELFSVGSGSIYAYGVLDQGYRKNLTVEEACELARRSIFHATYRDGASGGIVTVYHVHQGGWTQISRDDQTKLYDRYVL
Put plainly: Trypanosoma cruzi proteasome chymotrypsin-like activity (TcProtChymo) assay. Note: in the data most compounds retested in dose-response had high values. Conditions: 9.37 µM. The class given is functional.

The test system of another test is N/A. The test can be described thus: Trypanosoma cruzi proteasome luciferase counter-screen. The format is functional. To be noted: 9.37 µM. In general terms: Counterscreens check selectivity or assay interference.
The species entered for the next test is Homo sapiens. Put plainly: To identify inhibition of the IFN signalling (Jak-Stat) pathway via expression of an eGFP reporter gene under the control of an IFN-stimulated response element (ISRE) containing MxA promoter. The format is functional. To be noted: 30 µM.
Test [7] concerns the target T4, Tyrosyl-tRNA synthetase, putative (Trypanosoma cruzi (strain CL Brener)) (UniProt Q4DSP6).
T4 sequence (whole entry): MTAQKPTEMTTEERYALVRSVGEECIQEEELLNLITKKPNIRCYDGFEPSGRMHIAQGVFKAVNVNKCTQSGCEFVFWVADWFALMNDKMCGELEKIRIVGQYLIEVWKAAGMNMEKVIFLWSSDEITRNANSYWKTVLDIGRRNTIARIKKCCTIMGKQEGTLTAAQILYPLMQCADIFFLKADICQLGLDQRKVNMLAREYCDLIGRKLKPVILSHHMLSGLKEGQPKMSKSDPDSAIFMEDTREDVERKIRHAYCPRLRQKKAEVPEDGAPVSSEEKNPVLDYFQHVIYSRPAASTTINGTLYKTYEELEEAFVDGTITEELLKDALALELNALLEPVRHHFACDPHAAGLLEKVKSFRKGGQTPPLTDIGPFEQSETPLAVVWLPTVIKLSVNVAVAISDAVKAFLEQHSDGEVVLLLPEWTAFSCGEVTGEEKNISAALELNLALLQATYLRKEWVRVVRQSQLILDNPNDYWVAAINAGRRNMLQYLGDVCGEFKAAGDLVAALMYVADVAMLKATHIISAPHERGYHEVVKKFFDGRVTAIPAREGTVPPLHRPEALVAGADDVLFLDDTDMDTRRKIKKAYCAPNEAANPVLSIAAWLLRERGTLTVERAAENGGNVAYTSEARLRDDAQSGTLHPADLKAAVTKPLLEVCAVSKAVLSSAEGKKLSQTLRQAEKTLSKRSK
Put plainly: Trypanosoma cruzi tyrosyl tRNA synthetase (TcYRS) _High Tyrosine SOP. Note: in the data most compounds retested in dose-response had high values. The format is functional. Conditions: 30 µM.

For test [8], the target named is T4, Tyrosyl-tRNA synthetase, putative (Trypanosoma cruzi (strain CL Brener)). Put plainly: Trypanosoma cruzi tyrosyl tRNA synthetase (TcYRS) SOP. The format is functional. Conditions: 30 µM.
Test [9] concerns the target Chromo domain-containing protein 1 (Saccharomyces cerevisiae (strain ATCC 204508 / S288c) (Baker's yeast)) (UniProt P32657). The test can be described thus: ScCHD-1 Enzyme Inhibition Assay. Note: in the data most compounds retested in dose-response had high values. The format is functional. To be noted: 30 µM.

Chain of Chromo domain-containing protein 1 (Saccharomyces cerevisiae (strain ATCC 204508 / S288c) (Baker's yeast)) (P32657 whole entry, the tested form may be a part): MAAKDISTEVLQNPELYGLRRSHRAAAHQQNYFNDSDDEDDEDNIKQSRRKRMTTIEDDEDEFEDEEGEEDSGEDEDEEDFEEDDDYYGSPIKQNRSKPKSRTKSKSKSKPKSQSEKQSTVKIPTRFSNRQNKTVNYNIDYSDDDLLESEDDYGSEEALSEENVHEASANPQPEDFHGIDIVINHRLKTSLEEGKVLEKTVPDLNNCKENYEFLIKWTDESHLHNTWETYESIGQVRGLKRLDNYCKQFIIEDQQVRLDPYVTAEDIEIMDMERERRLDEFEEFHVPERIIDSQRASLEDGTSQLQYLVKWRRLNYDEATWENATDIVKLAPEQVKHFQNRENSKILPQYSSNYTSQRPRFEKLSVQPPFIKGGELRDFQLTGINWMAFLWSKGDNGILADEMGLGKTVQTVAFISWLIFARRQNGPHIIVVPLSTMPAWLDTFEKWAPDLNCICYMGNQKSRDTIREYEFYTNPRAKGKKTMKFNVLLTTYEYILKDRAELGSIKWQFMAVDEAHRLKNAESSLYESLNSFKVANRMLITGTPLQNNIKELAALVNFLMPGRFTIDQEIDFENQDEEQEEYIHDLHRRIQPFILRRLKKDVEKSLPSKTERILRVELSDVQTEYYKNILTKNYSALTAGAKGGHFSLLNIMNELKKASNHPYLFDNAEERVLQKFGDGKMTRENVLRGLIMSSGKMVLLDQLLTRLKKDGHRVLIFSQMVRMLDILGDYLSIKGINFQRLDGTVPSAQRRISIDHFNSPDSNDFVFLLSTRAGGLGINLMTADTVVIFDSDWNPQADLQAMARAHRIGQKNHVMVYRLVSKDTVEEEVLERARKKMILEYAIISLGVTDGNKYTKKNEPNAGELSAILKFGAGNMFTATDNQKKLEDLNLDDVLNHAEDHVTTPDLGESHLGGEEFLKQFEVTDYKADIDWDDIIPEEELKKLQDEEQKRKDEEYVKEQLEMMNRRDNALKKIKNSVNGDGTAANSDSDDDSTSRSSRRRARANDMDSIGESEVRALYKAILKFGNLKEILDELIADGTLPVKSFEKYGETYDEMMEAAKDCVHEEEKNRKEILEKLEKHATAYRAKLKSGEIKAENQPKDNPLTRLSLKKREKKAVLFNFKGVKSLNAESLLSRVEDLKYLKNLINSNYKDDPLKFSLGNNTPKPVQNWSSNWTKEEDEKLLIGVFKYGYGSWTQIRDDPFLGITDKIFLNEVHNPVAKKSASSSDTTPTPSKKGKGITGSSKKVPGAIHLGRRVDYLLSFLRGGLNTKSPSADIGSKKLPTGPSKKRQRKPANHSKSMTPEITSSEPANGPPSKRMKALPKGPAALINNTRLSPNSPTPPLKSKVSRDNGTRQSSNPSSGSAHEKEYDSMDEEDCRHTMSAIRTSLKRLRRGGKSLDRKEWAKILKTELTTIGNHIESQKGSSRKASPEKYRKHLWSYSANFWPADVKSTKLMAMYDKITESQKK

On to `Cc1cccc(NC(=O)c2sccc2C)n1`, for which the Percent Effect was -3.25% in test [1]; 23.7% in test [2]; -0.39% in test [3]; -12.7% in test [4]; 3.99% in the test on Trypanosoma cruzi; -16.6% in test [5] (33.3 µM). Further, the Percent Effect in test [6] was 91.2% and 92.2% and 77.2%; with N/A, 69.5% and 70.4%; in the test filed under Homo sapiens it was 16.1%; in test [7], 1.06%; in [8], 13%; in test [9], -7.3%.
`Cc1ccc(NCc2cncc3c2CCN(C(=O)C2CC=CC2)C3)nn1`: the Percent Effect was -0.965% in [1]; 5.33% in [2]; -0.665% in [3]; 8.87% in test [4]; 1.74% in the test on Trypanosoma cruzi; -24.9% in test [5] (33.3 µM). For the same molecule, the Percent Effect in test [6] was 30.2% and 30.4% and 33.3%; in the test on N/A it was 16.9% and 15.1%; in the test listed under Homo sapiens, -6.99%; in [7] it was 13.5%; in test [8], 32.5%; in test [9], -6.63%.
As to `CCc1nc(COc2ccc(OCc3cnn(C)c3)cc2)no1`, the Percent Effect in [1] was -3.52%; in test [2], 13.5%; in test [3], -5.93%; in [4] it was 21.3%; in the test with Trypanosoma cruzi, 3.86%; in test [5] (33.3 µM), 4.29%. In addition, the Percent Effect in [6] is 50.7% (2×) and 48.5%; with N/A, 32% and 28.2%; in the test filed under Homo sapiens it was 23.4%; in [7], 3.7%; in test [8], 19.5%; in [9], -9.15%.
Take `O=C1CC(c2ccsc2)c2c(n(C3CCOCC3)[nH]c2=O)N1` (stereo unspecified): the Percent Effect in test [1] is -5.06%; in test [2] it was -30.7%; in [3] it was -12.7%; in test [4], 0.762%; in the test with Trypanosoma cruzi, 2.36%; in test [5] (30 µM), 2.7%. For the same molecule, the Percent Effect in [5] (33.3 µM) was 2.64%; in [6], 16.4%; in the test listed under Homo sapiens, 1.56%; in test [7] it was 6.35%; in test [8], 15.4%; in test [9], -7.86%.
Regarding `Cc1cc(NC(=O)N2CCN(c3nc(C)c(C)s3)CC2)no1`, the Percent Effect was -4.08% in test [1]; -2.7% in [2]; 8.59% in test [3]; -1.24% in [4]; -4.3% in the test with Trypanosoma cruzi; 3.78% in test [5] (30 µM). For the same molecule, the Percent Effect in [5] (33.3 µM) was 0.833%; in [6] it was 12.8%; in the test listed under Homo sapiens it was -8.43%; in test [7], 5.94%; in [8], 8.54%; in test [9], -0.744%.
Consider `Cn1cc(-c2cnc(N3CCCC3)nc2)cc1C(=O)O`, for which the Percent Effect is -4.18% in test [1]; 8.11% in test [2]; 4.07% in test [3]; 6.18% in test [4]; 6.05% with Trypanosoma cruzi; 22.9% in test [5] (33.3 µM). The Percent Effect in test [6] is 95.3% and 96.7% and 97.6%; in the test with N/A it was 80% and 80.9%; in the test listed under Homo sapiens it was -5.85%; in [7] it was 5.94%; in [8] it was 13.4%; in test [9] it was -8.33%.
Regarding `CN(C)C(=O)CNC(=O)c1cc(Br)c2c(c1)OCCO2`, the Percent Effect in [1] was -5.71%; in test [2] it was 8%; in test [3], -2.43%; in [4] it was 7.31%; in the test on Trypanosoma cruzi it was 4.58%; in test [5] (30 µM), 4.87%. The Percent Effect in test [5] (33.3 µM) was 1.56%; in test [6], 21.6%; in the test filed under Homo sapiens, -10.2%; in [7], 7.1%; in test [8], 18.5%; in test [9], -4.33%.
In the case of `Cc1nc(CN2CCOC(CNc3cccnn3)C2)oc1C` (stereo unspecified), the Percent Effect is -1.3% in test [1]; 0% in [2]; -22.1% in test [3]; -5.8% in [4]; 0.283% with Trypanosoma cruzi; 28.9% in test [5] (33.3 µM). Further, the Percent Effect in test [6] is 30.6% and 26.7% and 36.4%; in the test on N/A, 11.3% and 10.2%; in the test listed under Homo sapiens, 11.3%; in test [7], 2.46%; in test [8] it was -8.64%; in test [9], -0.197%.
